PubChem BioAssay (EPA / NIEHS)
Activity calls are given as the source filed them. Rule for the calls: active = hit-call score of the fitted dose curve at least 0.9, where 1 is the maximum; inactive = score below 0.9.

Tests used:
[1] = target: Transcription factor E2F1 (Homo sapiens) (UniProt Q01094); assay: ATG_E2F_CIS: Attagene CIS-FACTORIAL HepG2 Assay for human E2F Transcription Factor 1 (AID 2282935); conditions: HepG2 Attagene cis-reporter, E2F reporter RNA transcripts; actives raise or lower the signal
Chain of Transcription factor E2F1 (Homo sapiens) (Q01094 whole entry, looked up): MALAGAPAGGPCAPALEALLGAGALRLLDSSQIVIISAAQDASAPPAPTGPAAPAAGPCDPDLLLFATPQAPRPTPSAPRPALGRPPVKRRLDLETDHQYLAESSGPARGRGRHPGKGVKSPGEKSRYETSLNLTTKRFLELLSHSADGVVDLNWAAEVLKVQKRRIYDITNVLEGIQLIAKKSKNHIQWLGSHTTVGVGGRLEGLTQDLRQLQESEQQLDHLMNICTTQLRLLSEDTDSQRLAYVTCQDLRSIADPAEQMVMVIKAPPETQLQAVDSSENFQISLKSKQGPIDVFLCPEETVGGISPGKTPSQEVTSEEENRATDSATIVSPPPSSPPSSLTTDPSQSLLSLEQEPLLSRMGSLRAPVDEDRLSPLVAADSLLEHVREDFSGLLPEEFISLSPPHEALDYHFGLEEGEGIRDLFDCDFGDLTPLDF
Outline: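 In this cis-factorial format, endogenous factor activity drives transfected reporters in HepG2; transcripts collected at 24 h are quantified by fluorescence after RT-PCR and capillary separation.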

[2] = ATG_E_Box_CIS: Attagene CIS-FACTORIAL HepG2 Assay for human Enhancer Box (E-box) (AID 2282936); conditions: HepG2 E-box cis-reporter transcription, actives raise or lower the signal
Outline: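 Measured 24 h post-dosing in HepG2 cells transfected with multiple cis-regulated reporter units, signal being reporter mRNA induction detected by fluorescent RT-PCR with capillary electrophoresis; gain or loss fitted against DMSO.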

[3] = ATG_EGR_CIS: Attagene CIS-FACTORIAL HepG2 Assay for human Early Growth Response 1 (EGR1) (AID 2282938); conditions: HepG2 Attagene CIS-FACTORIAL EGR reporter mRNA; actives raise or lower the signal
Outline: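 After a 24 h treatment of transiently transfected HepG2 cells, total RNA was reverse-transcribed and reporter sequences PCR-amplified, labelled and run on capillary electrophoresis. Reporters sit under cis-regulatory promoters sensing endogenous factors.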

[4] = ATG_M_19_CIS: Attagene CIS-FACTORIAL HepG2 Assay for M19 Transcription Factor (Internal Marker) (AID 2282939); conditions: HepG2 Attagene CIS-FACTORIAL M19 internal marker reporter; actives raise or lower the signal
Outline: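 Internal marker readout, fitted in both directions against DMSO, from HepG2 cells carrying transfected cis-element reporter constructs; RT-PCR and capillary electrophoresis of reporter mRNA after 24 h exposure.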

[5] = ATG_ERE_CIS: Attagene CIS-FACTORIAL HepG2 Assay for Estrogen Response Element (ERE) (AID 2282940); conditions: HepG2 ERE cis-reporter, Attagene RNA transcript; actives raise or lower the signal
Outline: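 After 24 h compound treatment, RNA from transfected HepG2 cells was reverse-transcribed, reporter cDNA PCR-amplified, FAM-labelled, HpaI-cut and resolved by capillary electrophoresis. ERE-driven cis reporter transcripts reflect endogenous factors; gain or loss scored against DMSO.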

[6] = ATG_Ets_CIS: Attagene CIS-FACTORIAL HepG2 Assay for human Erythroblast Transformation Specific (ETS) (AID 2282941); conditions: HepG2 ETS cis-reporter transcription, actives raise or lower the signal
Outline: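 Bidirectional fit versus DMSO of reporter mRNA signal, detected by RT-PCR and capillary electrophoresis in HepG2 cells transiently transfected with cis-element reporters and dosed 24 h.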

[7] = target: Hepatocyte nuclear factor 3-beta (Homo sapiens) (UniProt Q9Y261); assay: ATG_FoxA2_CIS: Attagene CIS-FACTORIAL HepG2 Assay for human Forkhead box A2 (FOXA2) (AID 2282942); conditions: HepG2 cis-reporter transcription factor activity, 24 h; actives raise or lower the signal
Chain of Hepatocyte nuclear factor 3-beta (Homo sapiens) (Q9Y261 whole entry, looked up): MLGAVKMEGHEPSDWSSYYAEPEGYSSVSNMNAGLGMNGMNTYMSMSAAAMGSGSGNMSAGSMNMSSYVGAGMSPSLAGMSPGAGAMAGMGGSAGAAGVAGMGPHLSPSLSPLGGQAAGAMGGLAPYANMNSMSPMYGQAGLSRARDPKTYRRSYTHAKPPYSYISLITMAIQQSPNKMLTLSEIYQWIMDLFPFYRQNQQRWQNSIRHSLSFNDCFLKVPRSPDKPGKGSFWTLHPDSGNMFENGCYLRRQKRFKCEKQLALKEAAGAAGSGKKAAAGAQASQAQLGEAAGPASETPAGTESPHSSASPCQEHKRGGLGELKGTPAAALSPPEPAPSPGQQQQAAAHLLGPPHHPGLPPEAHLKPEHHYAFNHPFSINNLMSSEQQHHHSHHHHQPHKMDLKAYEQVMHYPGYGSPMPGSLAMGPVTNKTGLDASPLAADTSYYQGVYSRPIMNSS
Outline: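 24 h dosing of HepG2 bearing cis-reporter constructs; mRNA readout by RT-PCR/CE fluorescence; bidirectional fit, DMSO baseline.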

[8] = ATG_FoxO_CIS: Attagene CIS-FACTORIAL HepG2 Assay for human Forkhead box O (FoxO) (AID 2282943); conditions: HepG2 Attagene cis-reporter, FoxO element, mRNA; actives raise or lower the signal
Outline: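 HepG2 cells transiently transfected with cis-promoter-driven multiple reporter transcription units; 24 h after chemical dosing, reporter mRNA quantified by RT-PCR, fluorescent primer extension, HpaI digestion and capillary electrophoresis. Bidirectional fitting versus DMSO baseline.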

[9] = ATG_GATA_CIS: Attagene CIS-FACTORIAL HepG2 Assay for human GATA Binding Protein (AID 2282944); conditions: HepG2 GATA cis-element reporter, Attagene multiplex mRNA; actives raise or lower the signal
Outline: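 Reporter transcripts from a GATA cis-regulated unit, among multiplexed reporters in transfected HepG2 cells, were measured by RT-PCR with capillary electrophoresis after 24 h dosing. Induction or loss scored relative to DMSO.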

[10] = ATG_GLI_CIS: Attagene CIS-FACTORIAL HepG2 Assay for human Zinc Finger Protein GLI1 (AID 2282945); conditions: HepG2, Attagene cis-factorial reporter mRNA, GLI element; actives raise or lower the signal
Outline: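 HepG2 cells transiently transfected with cis-promoter multiplexed reporter units report endogenous transcription factor activity. After 24 h chemical exposure, reporter mRNA was quantified by RT-PCR, 6-FAM labelling, HpaI digestion and capillary electrophoresis, with bidirectional fitting against DMSO.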

[11] = target: Bile acid receptor (Homo sapiens) (UniProt Q96RI1); assay: ATG_IR1_CIS: Attagene CIS-FACTORIAL HepG2 Assay for human Nuclear Receptor Subfamily 1 Group H Member 4 (NR1H4), IR1 submotif (AID 2282946); conditions: IR1 reporter transcription, actives raise or lower the signal
Chain of Bile acid receptor (Homo sapiens) (Q96RI1 whole entry, looked up): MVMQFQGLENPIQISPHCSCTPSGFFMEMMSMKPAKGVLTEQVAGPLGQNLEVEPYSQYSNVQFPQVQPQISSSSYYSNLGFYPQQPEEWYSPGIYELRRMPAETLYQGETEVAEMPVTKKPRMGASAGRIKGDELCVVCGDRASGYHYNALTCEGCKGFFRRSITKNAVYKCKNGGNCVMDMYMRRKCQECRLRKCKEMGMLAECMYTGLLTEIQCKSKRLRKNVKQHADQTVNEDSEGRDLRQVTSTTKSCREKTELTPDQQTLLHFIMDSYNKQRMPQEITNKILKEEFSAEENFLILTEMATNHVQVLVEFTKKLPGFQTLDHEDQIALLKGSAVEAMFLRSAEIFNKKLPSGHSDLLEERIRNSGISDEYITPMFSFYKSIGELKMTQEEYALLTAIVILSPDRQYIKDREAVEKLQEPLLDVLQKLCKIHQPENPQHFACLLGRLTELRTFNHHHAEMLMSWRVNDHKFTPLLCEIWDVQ
Outline: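 Readout: reporter transcript levels by RT-PCR with fluorescent capillary electrophoresis, from HepG2 cells transiently transfected with multiplexed cis-regulated reporters and dosed 24 h. Gain- or loss-of-signal fitted versus DMSO negative control.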

[12] = ATG_ISRE_CIS: Attagene CIS-FACTORIAL HepG2 Assay for human Interferon Regulatory Factor 1 (IRF1) binding to an Interferon-Stimulated Response Element (ISRE) (AID 2282948); conditions: HepG2 ISRE cis-reporter (Attagene), mRNA transcription readout; actives raise or lower the signal
Outline: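 Uses HepG2 liver cells transfected with cis-regulated reporters and measures mRNA 24 h post-dosing through RT-PCR, primer-extension labelling and capillary electrophoresis, with DMSO as negative control.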

[13] = ATG_M_32_CIS: Attagene CIS-FACTORIAL HepG2 Assay for M32 Transcription Factor (Internal Marker) (AID 2282949); conditions: HepG2 Attagene cis-factorial M32 reporter, mRNA; actives raise or lower the signal;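 note: background control marker of the multiplexed CIS panel rather than a real target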
Outline: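 Using DMSO as baseline, bidirectional curve fits were applied to reporter mRNA signals. These came from transiently transfected HepG2 cells exposed for 24 h, with RNA analysed by RT-PCR, FAM primer extension, HpaI digestion and CE.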

[14] = ATG_M_06_CIS: Attagene CIS-FACTORIAL HepG2 Assay for M06 Transcription Factor (Internal Marker) (AID 2282950); conditions: HepG2 Attagene CIS-FACTORIAL M06 internal marker reporter; actives raise or lower the signal
Outline: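 Serves as a background control readout. Transfected HepG2 exposed to compounds for 24 h, then reporter transcripts quantified by fluorescent RT-PCR and capillary electrophoresis. Both directions fitted against DMSO baseline.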

[15] = target: Hypoxia-inducible factor 1-alpha (Homo sapiens) (UniProt Q16665); assay: ATG_HIF1a_CIS: Attagene CIS-FACTORIAL HepG2 Assay for human Hypoxia Inducible Factor 1 (HIF1A) (AID 2282951); conditions: HepG2 Attagene cis-factorial HIF1a reporter transcription; actives raise or lower the signal
Chain of Hypoxia-inducible factor 1-alpha (Homo sapiens) (Q16665 whole entry, looked up): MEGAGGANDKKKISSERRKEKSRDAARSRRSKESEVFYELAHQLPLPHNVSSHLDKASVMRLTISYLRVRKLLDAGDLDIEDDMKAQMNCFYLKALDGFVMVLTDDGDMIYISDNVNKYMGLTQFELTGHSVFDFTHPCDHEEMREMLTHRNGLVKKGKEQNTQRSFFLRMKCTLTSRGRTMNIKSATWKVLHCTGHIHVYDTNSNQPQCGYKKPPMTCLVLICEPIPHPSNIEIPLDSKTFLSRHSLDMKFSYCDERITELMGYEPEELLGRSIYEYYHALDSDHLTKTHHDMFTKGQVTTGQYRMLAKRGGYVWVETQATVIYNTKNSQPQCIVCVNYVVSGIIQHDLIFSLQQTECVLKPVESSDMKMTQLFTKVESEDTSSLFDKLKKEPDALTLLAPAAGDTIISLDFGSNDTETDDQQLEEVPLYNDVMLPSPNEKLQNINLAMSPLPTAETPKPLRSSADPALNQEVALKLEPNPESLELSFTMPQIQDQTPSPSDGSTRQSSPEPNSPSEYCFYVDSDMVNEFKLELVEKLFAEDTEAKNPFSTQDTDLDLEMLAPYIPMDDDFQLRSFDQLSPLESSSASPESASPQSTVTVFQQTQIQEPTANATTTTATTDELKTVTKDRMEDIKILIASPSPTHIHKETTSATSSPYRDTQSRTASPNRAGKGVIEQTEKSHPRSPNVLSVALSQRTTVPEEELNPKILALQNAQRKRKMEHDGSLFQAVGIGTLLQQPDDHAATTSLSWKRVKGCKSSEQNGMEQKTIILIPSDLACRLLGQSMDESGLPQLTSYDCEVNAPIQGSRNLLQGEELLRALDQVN
Outline: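 After 24 h chemical exposure of reporter-transfected HepG2 cells, reporter cDNA was PCR-amplified, labelled by 6-FAM primer extension (2 min 95 C, 20 s 68 C, 10 min 72 C), HpaI-cut (2 h, 37 C) and analysed by CE.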

[16] = ATG_MRE_CIS: Attagene CIS-FACTORIAL HepG2 Assay for human Metal Responsive Element (MRE) (AID 2282954); conditions: HepG2 MRE cis-reporter transcription, Attagene multiplex; actives raise or lower the signal
Outline: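 Readout: capillary electrophoresis of 6-FAM-labelled, HpaI-digested RT-PCR reporter products. System: HepG2 cells carrying transient multiplexed cis reporters, dosed 24 h. Analysis: bidirectional fit, DMSO baseline.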

[17] = ATG_GRE_CIS: Attagene CIS-FACTORIAL HepG2 Assay for human Glucocorticoid Response Elements (GRE) (AID 2282947); conditions: HepG2 GRE cis-reporter, Attagene multiplex mRNA; actives raise or lower the signal
Outline: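 HepG2, transient cis-reporter transfection, 24 h. Reporter mRNA: RT-PCR then CE, fluorescence. Fit both directions vs DMSO.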

[18] = target: Hepatocyte nuclear factor 6 (Homo sapiens) (UniProt Q9UBC0); assay: ATG_HNF6_CIS: Attagene CIS-FACTORIAL HepG2 Assay for human Hepatocyte Nuclear Factor 6 (HNF6) (AID 2282952); conditions: HepG2 Attagene cis-factorial HNF6 reporter transcription; actives raise or lower the signal
Chain of Hepatocyte nuclear factor 6 (Homo sapiens) (Q9UBC0 whole entry, looked up, the tested form may be a part): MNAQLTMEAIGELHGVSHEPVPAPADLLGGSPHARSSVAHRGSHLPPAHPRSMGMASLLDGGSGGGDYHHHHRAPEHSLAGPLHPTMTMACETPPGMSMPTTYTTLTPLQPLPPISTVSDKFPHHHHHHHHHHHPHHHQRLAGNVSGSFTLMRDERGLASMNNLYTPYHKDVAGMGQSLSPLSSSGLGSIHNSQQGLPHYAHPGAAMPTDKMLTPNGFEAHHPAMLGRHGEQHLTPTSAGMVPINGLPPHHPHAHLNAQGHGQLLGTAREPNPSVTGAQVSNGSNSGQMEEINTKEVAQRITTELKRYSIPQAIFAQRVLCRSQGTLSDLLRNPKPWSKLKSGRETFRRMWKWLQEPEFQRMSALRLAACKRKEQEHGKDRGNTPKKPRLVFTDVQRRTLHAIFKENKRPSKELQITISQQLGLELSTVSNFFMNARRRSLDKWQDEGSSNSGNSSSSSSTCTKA
Outline: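 Twenty-four-hour chemical treatment of reporter-transfected HepG2 cells precedes RNA isolation, DNase-treated reverse transcription and PCR of reporter sequences. Labelled fragments are sized by capillary electrophoresis and fitted bidirectionally versus DMSO.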

[19] = target: Heat shock factor protein 1 (Homo sapiens) (UniProt Q00613); assay: ATG_HSE_CIS: Attagene CIS-FACTORIAL HepG2 Assay for human Heat Shock Transcription Factor 1 (HSE) (AID 2282953); conditions: HepG2 HSE cis-reporter, Attagene RNA transcription; actives raise or lower the signal
Chain of Heat shock factor protein 1 (Homo sapiens) (Q00613 whole entry, looked up): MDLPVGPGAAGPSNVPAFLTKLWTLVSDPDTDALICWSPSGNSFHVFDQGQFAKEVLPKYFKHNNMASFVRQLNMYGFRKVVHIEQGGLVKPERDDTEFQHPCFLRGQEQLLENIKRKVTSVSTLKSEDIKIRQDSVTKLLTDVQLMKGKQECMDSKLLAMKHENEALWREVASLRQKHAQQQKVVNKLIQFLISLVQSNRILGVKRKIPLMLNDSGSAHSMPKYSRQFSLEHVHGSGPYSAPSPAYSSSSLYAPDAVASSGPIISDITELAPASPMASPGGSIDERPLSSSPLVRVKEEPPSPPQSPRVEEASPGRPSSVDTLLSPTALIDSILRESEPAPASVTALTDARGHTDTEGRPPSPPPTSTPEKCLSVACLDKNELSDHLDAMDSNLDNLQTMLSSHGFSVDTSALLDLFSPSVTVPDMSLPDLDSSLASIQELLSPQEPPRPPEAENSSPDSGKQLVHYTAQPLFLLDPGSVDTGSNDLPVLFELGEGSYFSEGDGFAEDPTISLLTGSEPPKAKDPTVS
Outline: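 Endogenous transcription factor activity in transiently transfected HepG2, read as reporter mRNA by RT-PCR with fluorescent capillary electrophoresis after 24 h. Gain or loss of signal fitted versus DMSO baseline.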

[20] = ATG_M_61_CIS: Attagene CIS-FACTORIAL HepG2 Assay for M61 Transcription Factor (Internal Marker) (AID 2282937); conditions: HepG2 Attagene CIS-FACTORIAL M61 internal marker reporter; actives raise or lower the signal
Outline: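 Transfect HepG2 with MRTUs; dose 24 h; isolate RNA; reverse-transcribe with DNase I treatment; PCR-amplify, FAM-label and cut with HpaI for 2 h at 37 C; resolve by CE. Bidirectional fitting against DMSO.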

Measured: AC50

COC(=O)c1ccccc1C
not listed: [17] | [18] | [19] | [20]
inactive: all other assays above

CCN1CCCC1=O
not listed: [8] | [10] | [19] | [20]
inactive: all other assays above

C1CNCCN1
not listed: [8] | [11] | [20]
inactive: all other assays above

CC=C(C)C=CC=C(C)C
not listed: [11] | [20]
inactive: all other assays above

CC12CCC(CC1)C(C)(C)O2
not listed: [18] | [20]
inactive: all other assays above

CCOC(=O)c1ccccc1C
not listed: [1] | [16] | [19]
inactive: all other assays above

CC(=O)OC(C)c1ccccc1 (centres undefined)
not listed: [11] | [20]
inactive: all other assays above

O=c1c(O)c(-c2ccc(O)cc2O)oc2cc(O)cc(O)c12
active: [5] 0.65 µM
not listed: [3] | [15] | [18] | [20]
inactive: all other assays above

Cc1c(Cl)cccc1Cl
not listed: [3] | [8] | [11]
inactive: all other assays above

CC(C)(C)C1CCC(=O)CC1
active: [19] 156 µM
not listed: [1] | [16]
inactive: all other assays above

O=C(OCCc1ccccc1)c1ccccc1
not listed: [1] | [3] | [10] | [11] | [16]
inactive: all other assays above

Nc1ccc(C(=O)OCCCOC(=O)c2ccc(N)cc2)cc1
not listed: [1] | [16]
inactive: all other assays above

CC(C)(CO)COC(=O)C(C)(C)CO
not listed: [1] | [3] | [10]
inactive: all other assays above

C=CC(=O)OCCCCCCCCCC
not listed: [1] | [8] | [11]
inactive: all other assays above

Cc1ccc2c(c1)CCCN2
not listed: [1] | [8] | [11] | [18]
inactive: all other assays above

CCOC(=O)C1=NN(c2ccc(Cl)cc2Cl)C(C)(C(=O)OCC)C1 (centres undefined)
active: [19] 137 µM | [16] 66.8 µM
not listed: [1]
inactive: all other assays above

O=C(O)C(F)(F)C(F)(F)C(F)(F)C(F)(F)C(=O)O
not listed: [1] | [15] | [19]
inactive: all other assays above

C=C1C[C@H]2[C@@H]3C=C(C)C4=CC(=O)CC[C@]4(C)[C@H]3CC[C@]2(C)[C@@]1(OC(C)=O)C(C)=O
active: [2] 97.6 µM | [3] 52.3 µM | [9] 93.6 µM | [17] 0.057 µM | [16] 74.1 µM
not listed: [1] | [8] | [11] | [19]
inactive: all other assays above

C[Si](C)(C)N[Si](C)(C)C
not listed: [1] | [11]
inactive: all other assays above

CC(C)CCCCCOC(=O)CS
not listed: [1] | [10] | [11] | [20]
inactive: all other assays above

CCC(C)C(=O)OC (centres undefined)
not listed: [1] | [3]
inactive: all other assays above

O=C(O)CCC(=O)O
not listed: [1] | [10] | [17] | [20]
inactive: all other assays above

Nc1ccc(Cl)c(N)c1
not listed: [1] | [17]
inactive: all other assays above

CC1=CCC(C(C)C)C=C1 (centres undefined)
active: [16] 62.6 µM
not listed: [1] | [11] | [17] | [19]
inactive: all other assays above

CCCCCCCCCCCCc1ccc(O)cc1
active: [5] 0.146 µM
not listed: [1] | [17]
inactive: all other assays above

CC=C(C)C(C)=O
not listed: [1] | [11]
inactive: all other assays above

COc1cc(C)ccc1O
not listed: [1] | [11] | [18]
inactive: all other assays above

C[N+](C)(C)CCCNS(=O)(=O)C(F)(F)C(F)(F)C(F)(F)C(F)(F)C(F)(F)C(F)(F)C(F)(F)C(F)(F)F
not listed: [1] | [8]
inactive: all other assays above
